# Pol beta inh: inhibitors of human DNA polymerase beta | P06746 | 340,000 compounds, 1.3% hits | Pol beta primer extension/strand displacement, fluorescence kinetic | Potency, µM (top dose mostly 114 µM), for the others: top-dose activity change, negative = inhibition, actives largely listed as inhibitors | AID 485314; also: potency is read from the fitted curve at half-maximal effect; % is scaled to controls: 0 for no effect and ±100 for the full control effect
#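 Homogeneous kinetic assay of primer extension and strand displacement by 10 nM Pol beta, preincubated 15 min at room temperature with compound before 50 nM substrate (final) was added. Read at 0 and 10 min; four-parameter Hill fit.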
# WRN inhibitor: WRN helicase (human) inhibition | Q14191 | WRN helicase unwinding, fluorescent forked duplex, kinetic | Potency, µM (highest dose often 114 µM), without a hit: at the top dose activity change, negative = inhibition, actives largely listed as inhibitors | 360,000 compounds, 0.46% hits | AID 651768; also: potency is read from the fitted curve at half-maximal effect; % is scaled to controls: 0 for no effect and ±100 for the full control effect; nearly all actives have a fitted effect of over 55% in size
#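 WRN at 20 nM final was preincubated with compound for 15 min at room temperature; reaction started with 100 nM forked duplex oligonucleotide carrying fluorophore and quencher plus 2 mM ATP (final). Unwinding followed kinetically by red fluorescence (ex 525/em 598 nm).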
# POLI inh: DNA polymerase iota (human) inhibition; 390,000 compounds, 1% hits; Potency, µM (top dose mostly 115 µM), for the others: top-dose activity, negative = inhibition, hits mostly inhibitors; Pol iota fluorescent replication assay, 10 min; Q9UNA4; AID 588590; also: potency is read from the fitted curve at half-maximal effect
# Target sequence (Q9UNA4 whole entry, looked up): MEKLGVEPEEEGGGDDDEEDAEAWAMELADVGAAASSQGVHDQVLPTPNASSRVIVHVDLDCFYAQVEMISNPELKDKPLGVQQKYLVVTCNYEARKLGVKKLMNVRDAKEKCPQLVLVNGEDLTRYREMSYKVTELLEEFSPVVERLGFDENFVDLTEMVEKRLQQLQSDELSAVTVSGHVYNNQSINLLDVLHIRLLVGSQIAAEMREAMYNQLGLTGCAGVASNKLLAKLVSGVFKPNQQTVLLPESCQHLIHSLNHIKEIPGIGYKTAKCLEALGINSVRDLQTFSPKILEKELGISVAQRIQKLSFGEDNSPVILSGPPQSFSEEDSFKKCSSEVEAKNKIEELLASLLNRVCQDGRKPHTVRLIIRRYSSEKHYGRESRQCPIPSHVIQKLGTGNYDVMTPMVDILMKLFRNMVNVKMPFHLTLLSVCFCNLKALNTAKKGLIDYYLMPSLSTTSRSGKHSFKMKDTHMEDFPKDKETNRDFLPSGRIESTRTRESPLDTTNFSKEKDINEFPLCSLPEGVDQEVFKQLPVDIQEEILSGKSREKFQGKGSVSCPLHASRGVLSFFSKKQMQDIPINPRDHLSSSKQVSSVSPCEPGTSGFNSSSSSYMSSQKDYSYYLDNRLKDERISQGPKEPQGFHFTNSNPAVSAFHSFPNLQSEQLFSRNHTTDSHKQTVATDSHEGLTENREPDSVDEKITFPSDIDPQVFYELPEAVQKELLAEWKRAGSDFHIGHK
#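 Pol iota at 10 nM preincubated 15 min with compounds at room temperature; reaction started with fluorescent substrate, 50 nM final. Fluorescence read kinetically at 0 and 10 min; buffer-only wells as negative control.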
# Pol eta inh-1: blocks human DNA polymerase eta activity. 390,000 compounds, 1.2% hits. recombinant Pol eta, fluorescent DNA replication assay. Potency, µM (doses to about 114 µM), without a hit: top-dose activity change, negative = inhibition, actives largely listed as inhibitors; also: potency is read from the fitted curve at half-maximal effect; % is scaled to controls: 0 for no effect and ±100 for the full control effect
#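 Pol eta (10 nM) was preincubated with compounds for 15 min at room temperature, after which fluorescent replication substrate (50 nM final) was added to start the reaction. Fluorescence was read kinetically at 0 and 10 min.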
# Pol kappa inh-1: DNA polymerase kappa (human) inhibition | purified Pol kappa, fluorescent DNA synthesis assay, 10 min | Potency, µM (top dose mostly 107 µM), for inactives: at the highest dose activity, negative = inhibition, most hits filed as inhibitors | 400,000 compounds, 0.53% hits | Q9UBT6 | AID 588579; also: potency is read from the fitted curve at half-maximal effect; % is scaled to controls: 0 for no effect and ±100 for the full control effect
#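 10 nM Pol kappa preincubated 15 min at room temperature with compounds, then reaction started with substrate at 50 nM final. Fluorescence read kinetically at 0 and 10 min; buffer-only wells served as negative control.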
# FEN1 inh: human FEN1 inhibition | P39748 | 390,000 compounds, 0.35% hits | Recombinant FEN1 flap cleavage, fluorescence, 15 min | Potency, µM (series often up to 114 µM), for inactives: top-dose activity change, negative = inhibition, most hits filed as inhibitors; also: potency is read from the fitted curve at half-maximal effect; % is scaled to controls: 0 for no effect and ±100 for the full control effect; nearly all actives have a fitted effect of over 65% in size
#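 With each library titrated from low to high concentration, compounds met 10 nM FEN1 for 15 min at room temperature before 50 nM substrate was added; readings at 0 and 15 min fed four-parameter Hill curve fits.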
# GALK confirm: confirmation of human galactokinase (GALK) inhibitors; shares compounds with Pol eta inh-1; purified GALK, Kinase-Glo ATP depletion luminescence; Potency, µM (titrated, usually from 115 µM), for inactives: at the highest dose activity, negative = inhibition, hits mostly inhibitors; 150 compounds, 70% hits
# GALK redox cs: generates H2O2 by redox cycling, flagging GALK artifacts; shares compounds with Pol eta inh-1; Phenol red-HRP H2O2 redox cycling, absorbance 600 nm; Potency, µM (titrated, usually from 115 µM), inactives show at the top dose activity change, negative = H2O2 signal, most hits filed as inhibitors; 150 compounds, 40% hits
# HEK293 viability: reduces HEK-293 cell viability in GALK counter-screen; shares compounds with Pol eta inh-1; HEK-293 viability, ATP luminescence (CellTiter-Glo), 24/48 h; Potency, µM (doses to about 46.1 µM), for the others: at the top dose activity change, negative = cytotoxicity, actives largely listed as inhibitors; 170 compounds, 10% hits; AID 2547; also: potency is read from the fitted curve at half-maximal effect; % is scaled to controls: 0 for no effect and ±100 for the full control effect
# Pol kappa inh-2: Pol kappa (human) inhibition, cherry-pick confirmation; shares compounds with Pol eta inh-1; purified Pol-kappa, fluorescent strand-displacement substrate; Potency, µM, hits mostly inhibitors; 920 compounds, 76% hits; AID 720501; also: potency is read from the fitted curve at half-maximal effect
# Pol eta inh-2: confirmation of human DNA polymerase eta inhibitors. shares compounds with Pol eta inh-1. Pol eta primer extension, TAMRA/BHQ fluorescence, 10 min. Potency, µM, hits mostly inhibitors. 2,600 compounds, 64% hits; also: potency is read from the fitted curve at half-maximal effect
# * marks the source's active call; other numbers are inactive results; u = inconclusive; x = no result given; [ ] = another dose, or the depositor's remark. Shown are actives, neighbours in structure and some others; about 2.4% of the full set was active somewhere. Calls follow the shape of the dose curve; as a rule, active = well fitted curve in the direction sought with a large enough effect; inconclusive = small, poorly fitted or top-dose-only effect, or another doubt; inactive = no such curve, though single readings can be large; an effect the other way counts as inactive or inconclusive.
SMILES,Pol beta inh,WRN inhibitor,POLI inh,Pol eta inh-1,Pol kappa inh-1,FEN1 inh,Pol eta inh-2,others
CC(C)CSc1ccccc1NC(=O)c1sc2nc(-c3ccncc3)ccc2c1N,u,x,-5%,-9%,-7%,2%,x,
O=C(O)[C@H]1O[C@@H](Oc2ccc3ccc(=O)oc3c2)[C@H](O)[C@@H](O)[C@@H]1O,x,x,x,x,17%[60.1 µM],x,x,
O=C(OCc1ccco1)c1ccc(S(=O)(=O)N2CCCCC2)cc1,u,u,u,10µM*,79µM*,-25%,u,
COc1ccc(OC)c(-c2nnc3n2N=C(c2ccc(OC)c(OC4CCOC4)c2)CS3)c1 (stereo unspecified),x,x,-21%,-14%,-1%,-1%,x,
Cc1ccc(NC(=O)N/C=C/c2ccco2)cc1C,25µM*,-32%[57.1 µM],40µM*,28µM*,79µM*,-3%,u,
Cc1nn(-c2ccccc2)c(C)c1-c1cc(C(=O)N/N=C/c2ccc(O)cc2)[nH]n1,10µM*,-16%,20µM*,28µM*,79µM*,u,43*,
CCCc1cc(=O)[nH]c(SCC(=O)Nc2sc3c(c2C#N)CCC(C)C3)n1 (stereo unspecified),18µM*,-32%,50µM*,25µM*,79µM*,-9%,u,
O=C1NC(=S)NC1=Cc1ccco1,x,-118%,u,13µM*,u,45µM*,76*,Pol kappa inh-2=34*
Clc1ccc(/C=C/c2ccnc3ccccc23)c(Cl)c1,x,x,38%,x,5%,u,x,
Cc1cc(C)cc(NC(=O)CSc2ncc(S(=O)(=O)c3ccccc3)c(=O)[nH]2)c1,6%,x,x,x,x,x,x,
Cc1ccc(C(=O)NCC(c2ccco2)S(=O)(=O)c2ccccc2)cc1C (stereo unspecified),6%,x,19%,-23%,-13%[60.1 µM],-15%,x,
CCCOc1cc2c(C#N)c(N3CCCC3)nc(N)c2c(N)n1,x,-14%[57.1 µM],u,45µM*,-24%,-20%,u,
CC(C)CCOc1ccc(N)cc1,x,x,x,x,-9%[60.1 µM],x,x,
O=[N+]([O-])c1cc(Br)c(O)c(/C=N/Nc2nnnn2-c2cccc3ccccc23)c1,u,u,-19%,71µM*,-21%,u,x,GALK confirm=30µM*;GALK redox cs=-2%;HEK293 viability=-1%
CCCc1cc(=O)oc2cc(OCC(=O)NC(Cc3c[nH]c4ccc(O)cc34)C(=O)O)c(Cl)cc12 (stereo unspecified),-14%,-19%,u,40µM*,u,-22%,u,
Cc1ccc(S(=O)(=O)NN2C(=O)/C(=C\c3ccc(Cl)cc3)SC2=S)cc1,-17%,u,u,40µM*,-9%,u,24*,
O=C(NC1CCCc2ccccc21)c1cnn2c1NC(=C1CC1)C=C2C(F)F (stereo unspecified),x,x,-4%,x,-16%,-5%,x,
CN(C)c1ncc2nc(-c3ccc(Cl)cc3)c(=O)n(Cc3cccs3)c2n1,x,x,x,x,4%[60.1 µM],x,x,
COc1cc(/C=C2/C(=N)N3C(c4ccccc4)=CSC3=NC2=O)ccc1OCC(=O)O,-22%,-5%[11.6 µM],-30%,20µM*,-27%,u,u,
COc1ccc2nc(N3C(=O)/C(=C/c4ccccc4)NC3=S)sc2c1,u,-29%,-11%,32µM*,-2%,-16%,x,Pol kappa inh-2=u
CCC(=O)Nc1ccc(S(=O)(=O)Nc2ncccn2)cc1,7%,4%,6%,8%,2%,2%,x,
CC(=O)c1ccc(NC(=O)CCCc2nc(-c3cccc(C)c3)no2)cc1,10%,x,110%,-17%,5%,-2%,x,
CS(=O)(=O)C1=NSC2=NC(=O)/C(=C\c3cccn3-c3ccccc3Cl)C(=N)N21,35µM*,-10%[11.6 µM],u,40µM*,u,u,u,
Oc1[nH]c2ccccc2c1C=Nc1ccc2c(c1)OCO2,-16%,-6%,31%,-12%,4%,-18%,x,
CC[C@H](C)[C@H](NC(=O)[C@H](CCC(=O)O)NC(=O)[C@H](CC(N)=O)NC(=O)[C@@H](N)[C@@H](C)O)C(=O)N[C@H](C(=O)N[C@@H](CCC(=O)O)C(=O)N[C@@H](CCC(=O)O)C(=O)N[C@@H](CCC(N)=O)C(=O)N[C@@H](Cc1ccc(O)cc1)C(=O)N[C@H](C(=O)N1CCC[C@H]1C(=O)N[C@@H](CCC(N)=O)C(=O)N[C@@H](CO)C(=O)N[C@@H](CC(C)C)C(=O)N[C@@H](C)C(=O)N[C@H](C(=O)N[C@@H](CC(C)C)C(=O)N[C@@H](CCC(=O)O)C(=O)N[C@@H](CO)C(=O)N[C@H](C(=O)N[C@@H](Cc1ccccc1)C(=O)N[C@@H](CCC(N)=O)C(=O)N[C@@H](CCC(=O)O)C(=O)N[C@@H](CC(C)C)C(=O)NCC(=O)N[C@@H](CCCCN)C(=O)N[C@@H](CC(C)C)C(=O)N[C@H](C(=O)NCC(=O)N1CCC[C@H]1C(=O)N[C@@H](CC(N)=O)C(=O)N[C@@H](CO)C(=O)N[C@@H](CCC(N)=O)C(=O)O)[C@@H](C)O)C(C)C)[C@@H](C)O)[C@@H](C)O)C(C)C,x,x,x,x,20%[60.1 µM],x,x,
SMILES,Pol beta inh,WRN inhibitor,POLI inh,Pol eta inh-1,Pol kappa inh-1,FEN1 inh,Pol eta inh-2,others
Cc1ccc(N=Nc2c(N)[nH]n3c(=O)cc(-c4ccccc4)nc23)cc1,6%,-23%,10%,-11%,-12%,-15%,x,
O=c1cc(-c2ccc([N+](=O)[O-])cc2)nc2cc(-c3ccc(F)cc3)[nH]n12,-1%,u,u,20µM*,-16%,-1%,67*,
CCOc1ccc(CCNC(=O)c2cn(CC)c3ccc(S(=O)(=O)N4CCc5ccccc5C4)cc3c2=O)cc1OCC,26%,x,-17%,-5%,4%,-25%,x,
Cc1ccc(-c2ccc(CCC(=O)O)n2Cc2ccco2)cc1,u,u,u,22µM*,-28%,-10%,u,
CC1(C)CC(=O)C2=C(C1)NC(Nc1nc3ccccc3o1)=NC21CCCC1,2%,-2%,6%,-11%,0%,-16%,x,GALK confirm=u;GALK redox cs=-22%;HEK293 viability=1%
Cc1ccc(CC#N)c(-c2c(CC#N)ccc(C)c2C)c1C,x,-3%,x,-15%,x,x,x,
N#Cc1c(/N=C/c2ccc(-c3ccc(C(=O)O)c(Cl)c3)o2)sc2c1CCCC2,x,-31%,-20%,22µM*,-33%,-10%,u,
COCCCn1c2nc3ccccc3nc2c2c(=O)n(CC3CCCO3)cnc21 (stereo unspecified),40%,8%,11%,3%,1%,-1%,x,
O=c1[nH]c(Nc2nc3ccccc3o2)nc2c1CCCC2,2%,-17%[57.1 µM],6%,-1%,-6%,25%,x,
